Measured values published in the supplement of paper PMC11732987, “Enantioselective OTUD7B fragment discovery through chemoproteomics screening and high-throughput optimisation” (Communications Chemistry, 2025).

Assays:
Test in all cases: log2 ratio of Biotin-Ahx-Ub-VS probe labelling (fragment/DMSO); higher = less target engagement (more negative = stronger competition), active = hit call of the paper (q ≤ 0.05, log2 ratio ≤ -1)
Details in all cases: compound concentration: 200 uM; treatment time: 3 h
USP19 = biological target: T1, USP19 (UniProt O94966)
T1 sequence (whole entry): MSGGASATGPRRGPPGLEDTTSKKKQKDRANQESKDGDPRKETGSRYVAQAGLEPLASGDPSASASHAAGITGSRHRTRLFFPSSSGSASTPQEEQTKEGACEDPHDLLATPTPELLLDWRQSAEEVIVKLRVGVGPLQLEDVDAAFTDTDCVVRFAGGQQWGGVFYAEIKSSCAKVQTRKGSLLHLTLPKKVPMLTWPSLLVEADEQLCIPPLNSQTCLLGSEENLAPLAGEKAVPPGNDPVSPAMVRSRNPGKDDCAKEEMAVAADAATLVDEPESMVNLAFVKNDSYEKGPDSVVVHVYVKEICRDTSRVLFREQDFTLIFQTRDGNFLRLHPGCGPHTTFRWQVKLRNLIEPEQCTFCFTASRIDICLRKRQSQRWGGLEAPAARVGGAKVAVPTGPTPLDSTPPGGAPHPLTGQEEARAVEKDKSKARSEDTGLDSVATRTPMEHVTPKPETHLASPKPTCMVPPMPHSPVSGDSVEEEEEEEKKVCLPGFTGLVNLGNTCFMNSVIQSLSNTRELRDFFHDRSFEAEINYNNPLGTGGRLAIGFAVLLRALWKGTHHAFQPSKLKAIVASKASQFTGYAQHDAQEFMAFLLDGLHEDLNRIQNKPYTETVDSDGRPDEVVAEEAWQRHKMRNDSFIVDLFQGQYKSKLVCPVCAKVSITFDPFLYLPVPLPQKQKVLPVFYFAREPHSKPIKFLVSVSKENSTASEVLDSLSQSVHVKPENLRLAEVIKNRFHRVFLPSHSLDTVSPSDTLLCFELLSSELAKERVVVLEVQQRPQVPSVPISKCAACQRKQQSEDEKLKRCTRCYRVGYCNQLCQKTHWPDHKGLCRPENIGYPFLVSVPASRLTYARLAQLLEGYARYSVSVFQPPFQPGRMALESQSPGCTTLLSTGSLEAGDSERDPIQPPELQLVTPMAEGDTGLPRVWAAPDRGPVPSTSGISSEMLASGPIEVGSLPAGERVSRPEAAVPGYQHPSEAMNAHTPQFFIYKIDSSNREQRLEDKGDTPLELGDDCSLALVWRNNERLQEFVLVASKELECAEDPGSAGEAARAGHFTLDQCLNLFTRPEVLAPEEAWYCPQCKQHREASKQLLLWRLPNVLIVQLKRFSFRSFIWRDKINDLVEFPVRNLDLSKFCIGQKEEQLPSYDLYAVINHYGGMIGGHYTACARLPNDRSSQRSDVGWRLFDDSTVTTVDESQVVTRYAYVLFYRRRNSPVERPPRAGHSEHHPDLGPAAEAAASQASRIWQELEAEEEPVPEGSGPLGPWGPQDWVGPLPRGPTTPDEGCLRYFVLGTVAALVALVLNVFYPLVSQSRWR
How it was run: (§1)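 Values give the average log2 ratio of fragment to vehicle, assessed by unpaired t-test on global-median-normalised Spectronaut label-free quantities. Proteins needed ≥2 unique peptides. HEK293T lysate (495 µg per sample) was treated in triplicate with fragment at 200 µM or vehicle for 3 h and then with Biotin-Ahx-Ub-VS at 0.5 µM final for 1 h. Labelled DUBs were NeutrAvidin-enriched, digested and run by diaPASEF LC-MS/MS.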

USP22 = biological target: T2, USP22 (UniProt Q9UPT9)
T2 sequence (whole entry): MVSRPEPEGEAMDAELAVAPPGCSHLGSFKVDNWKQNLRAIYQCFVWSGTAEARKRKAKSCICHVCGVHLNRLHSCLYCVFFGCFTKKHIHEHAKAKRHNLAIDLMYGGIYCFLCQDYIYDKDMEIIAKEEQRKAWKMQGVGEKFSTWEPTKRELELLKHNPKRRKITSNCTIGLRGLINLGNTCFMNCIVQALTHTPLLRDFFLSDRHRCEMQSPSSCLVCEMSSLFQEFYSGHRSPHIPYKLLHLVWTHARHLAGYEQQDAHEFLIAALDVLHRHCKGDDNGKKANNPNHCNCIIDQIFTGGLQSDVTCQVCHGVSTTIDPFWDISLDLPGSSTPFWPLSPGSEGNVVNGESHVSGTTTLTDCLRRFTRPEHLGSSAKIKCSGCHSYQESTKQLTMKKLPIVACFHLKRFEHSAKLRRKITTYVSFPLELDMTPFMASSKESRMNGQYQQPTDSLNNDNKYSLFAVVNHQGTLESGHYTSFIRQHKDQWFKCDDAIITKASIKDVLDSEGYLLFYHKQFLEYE
How it was run: as §1

USP24 = USP24 (UniProt Q9UPU5)
USP24, sequence (Q9UPU5 whole entry): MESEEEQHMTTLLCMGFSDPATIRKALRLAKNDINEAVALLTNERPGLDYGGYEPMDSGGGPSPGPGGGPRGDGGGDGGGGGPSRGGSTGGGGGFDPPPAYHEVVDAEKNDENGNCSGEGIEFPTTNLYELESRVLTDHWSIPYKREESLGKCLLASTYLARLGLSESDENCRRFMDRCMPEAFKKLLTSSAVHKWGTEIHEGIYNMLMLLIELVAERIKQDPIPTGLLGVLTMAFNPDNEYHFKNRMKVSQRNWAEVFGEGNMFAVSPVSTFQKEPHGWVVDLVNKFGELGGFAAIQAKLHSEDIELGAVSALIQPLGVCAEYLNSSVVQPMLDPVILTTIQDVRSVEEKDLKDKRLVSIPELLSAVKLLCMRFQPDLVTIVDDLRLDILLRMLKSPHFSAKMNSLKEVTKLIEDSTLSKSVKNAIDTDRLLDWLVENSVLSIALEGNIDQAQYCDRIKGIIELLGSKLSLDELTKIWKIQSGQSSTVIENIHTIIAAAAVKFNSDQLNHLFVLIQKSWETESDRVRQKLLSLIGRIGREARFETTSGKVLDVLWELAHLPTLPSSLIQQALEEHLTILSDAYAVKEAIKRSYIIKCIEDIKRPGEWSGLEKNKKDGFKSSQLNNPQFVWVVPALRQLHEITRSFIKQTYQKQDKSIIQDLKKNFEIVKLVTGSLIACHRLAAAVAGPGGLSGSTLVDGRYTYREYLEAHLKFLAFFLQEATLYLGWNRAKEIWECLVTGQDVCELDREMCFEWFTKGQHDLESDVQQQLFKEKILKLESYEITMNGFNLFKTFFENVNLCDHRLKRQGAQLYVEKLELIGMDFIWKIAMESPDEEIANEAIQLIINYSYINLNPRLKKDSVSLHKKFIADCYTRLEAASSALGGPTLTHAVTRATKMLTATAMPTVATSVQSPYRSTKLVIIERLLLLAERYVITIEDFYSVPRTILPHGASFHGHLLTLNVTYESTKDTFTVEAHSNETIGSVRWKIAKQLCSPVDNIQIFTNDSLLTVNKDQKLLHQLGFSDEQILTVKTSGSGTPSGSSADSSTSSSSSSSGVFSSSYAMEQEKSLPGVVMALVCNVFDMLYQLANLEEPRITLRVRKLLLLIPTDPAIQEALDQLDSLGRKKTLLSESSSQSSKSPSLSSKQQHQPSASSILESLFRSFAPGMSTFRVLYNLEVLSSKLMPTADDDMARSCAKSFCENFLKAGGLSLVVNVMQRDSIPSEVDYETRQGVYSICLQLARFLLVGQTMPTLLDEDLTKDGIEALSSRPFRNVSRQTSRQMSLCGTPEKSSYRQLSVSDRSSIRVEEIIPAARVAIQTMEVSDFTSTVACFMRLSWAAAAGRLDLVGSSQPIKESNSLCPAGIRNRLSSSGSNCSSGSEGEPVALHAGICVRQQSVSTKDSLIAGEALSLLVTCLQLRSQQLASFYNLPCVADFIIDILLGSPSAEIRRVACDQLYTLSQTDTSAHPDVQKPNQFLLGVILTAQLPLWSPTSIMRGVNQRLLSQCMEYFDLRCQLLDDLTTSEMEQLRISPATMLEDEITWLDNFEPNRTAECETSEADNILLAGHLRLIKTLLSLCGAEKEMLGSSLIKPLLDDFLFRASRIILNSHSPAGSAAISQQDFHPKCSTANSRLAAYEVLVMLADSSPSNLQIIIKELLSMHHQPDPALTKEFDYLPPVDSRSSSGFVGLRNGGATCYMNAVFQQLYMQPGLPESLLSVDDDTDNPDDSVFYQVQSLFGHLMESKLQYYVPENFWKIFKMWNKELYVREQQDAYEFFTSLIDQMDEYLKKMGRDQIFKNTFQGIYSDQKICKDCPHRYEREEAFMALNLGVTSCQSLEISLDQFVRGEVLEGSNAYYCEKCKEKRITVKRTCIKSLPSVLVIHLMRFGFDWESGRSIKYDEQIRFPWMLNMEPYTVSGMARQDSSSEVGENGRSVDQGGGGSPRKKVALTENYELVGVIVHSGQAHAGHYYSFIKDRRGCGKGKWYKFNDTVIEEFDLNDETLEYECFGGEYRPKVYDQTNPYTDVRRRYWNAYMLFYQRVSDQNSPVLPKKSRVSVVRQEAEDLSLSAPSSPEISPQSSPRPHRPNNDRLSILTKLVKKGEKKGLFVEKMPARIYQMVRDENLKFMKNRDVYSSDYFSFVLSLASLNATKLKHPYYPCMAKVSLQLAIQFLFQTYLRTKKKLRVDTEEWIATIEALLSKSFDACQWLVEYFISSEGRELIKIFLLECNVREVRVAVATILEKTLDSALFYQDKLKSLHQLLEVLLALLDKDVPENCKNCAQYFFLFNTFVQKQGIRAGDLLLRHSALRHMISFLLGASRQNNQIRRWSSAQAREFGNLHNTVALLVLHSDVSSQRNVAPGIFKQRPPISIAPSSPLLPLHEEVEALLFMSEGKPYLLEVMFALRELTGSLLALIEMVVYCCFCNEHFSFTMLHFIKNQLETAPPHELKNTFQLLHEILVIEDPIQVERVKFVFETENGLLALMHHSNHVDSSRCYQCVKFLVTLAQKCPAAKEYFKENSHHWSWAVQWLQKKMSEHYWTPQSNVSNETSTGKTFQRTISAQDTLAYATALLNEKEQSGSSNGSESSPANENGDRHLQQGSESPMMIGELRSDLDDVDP
How it was run: as §1

USP25 = biological target: T3, USP25 (UniProt Q9UHP3)
T3 sequence (whole entry): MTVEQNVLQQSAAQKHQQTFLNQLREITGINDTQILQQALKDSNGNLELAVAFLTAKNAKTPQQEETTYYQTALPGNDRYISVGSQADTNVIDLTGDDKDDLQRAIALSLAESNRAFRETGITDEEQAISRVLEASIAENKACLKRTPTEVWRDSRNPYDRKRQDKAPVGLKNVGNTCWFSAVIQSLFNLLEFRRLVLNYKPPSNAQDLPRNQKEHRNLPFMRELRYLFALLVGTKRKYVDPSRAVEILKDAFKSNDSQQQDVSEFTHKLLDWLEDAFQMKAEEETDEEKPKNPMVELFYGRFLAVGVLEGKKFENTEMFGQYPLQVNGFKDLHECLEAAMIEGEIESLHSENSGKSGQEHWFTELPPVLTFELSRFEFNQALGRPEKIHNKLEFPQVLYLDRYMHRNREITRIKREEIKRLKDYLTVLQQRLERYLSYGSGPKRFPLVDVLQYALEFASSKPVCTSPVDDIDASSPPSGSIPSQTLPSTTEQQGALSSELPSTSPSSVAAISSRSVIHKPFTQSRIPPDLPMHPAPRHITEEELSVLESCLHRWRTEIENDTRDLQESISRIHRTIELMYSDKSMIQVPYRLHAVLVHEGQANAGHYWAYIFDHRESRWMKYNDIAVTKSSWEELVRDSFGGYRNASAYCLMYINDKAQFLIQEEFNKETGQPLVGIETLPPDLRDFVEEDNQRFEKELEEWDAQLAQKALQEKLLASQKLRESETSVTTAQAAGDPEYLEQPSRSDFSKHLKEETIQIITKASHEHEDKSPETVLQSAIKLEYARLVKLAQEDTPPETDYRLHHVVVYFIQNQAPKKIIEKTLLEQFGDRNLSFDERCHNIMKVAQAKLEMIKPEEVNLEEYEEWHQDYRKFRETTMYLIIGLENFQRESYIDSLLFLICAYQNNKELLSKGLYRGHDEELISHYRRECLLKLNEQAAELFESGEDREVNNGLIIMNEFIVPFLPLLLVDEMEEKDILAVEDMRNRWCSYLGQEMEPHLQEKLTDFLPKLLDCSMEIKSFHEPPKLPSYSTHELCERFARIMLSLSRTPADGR
How it was run: as §1

USP28 = biological target: T4, USP28 (UniProt Q96RU2)
T4 sequence (whole entry): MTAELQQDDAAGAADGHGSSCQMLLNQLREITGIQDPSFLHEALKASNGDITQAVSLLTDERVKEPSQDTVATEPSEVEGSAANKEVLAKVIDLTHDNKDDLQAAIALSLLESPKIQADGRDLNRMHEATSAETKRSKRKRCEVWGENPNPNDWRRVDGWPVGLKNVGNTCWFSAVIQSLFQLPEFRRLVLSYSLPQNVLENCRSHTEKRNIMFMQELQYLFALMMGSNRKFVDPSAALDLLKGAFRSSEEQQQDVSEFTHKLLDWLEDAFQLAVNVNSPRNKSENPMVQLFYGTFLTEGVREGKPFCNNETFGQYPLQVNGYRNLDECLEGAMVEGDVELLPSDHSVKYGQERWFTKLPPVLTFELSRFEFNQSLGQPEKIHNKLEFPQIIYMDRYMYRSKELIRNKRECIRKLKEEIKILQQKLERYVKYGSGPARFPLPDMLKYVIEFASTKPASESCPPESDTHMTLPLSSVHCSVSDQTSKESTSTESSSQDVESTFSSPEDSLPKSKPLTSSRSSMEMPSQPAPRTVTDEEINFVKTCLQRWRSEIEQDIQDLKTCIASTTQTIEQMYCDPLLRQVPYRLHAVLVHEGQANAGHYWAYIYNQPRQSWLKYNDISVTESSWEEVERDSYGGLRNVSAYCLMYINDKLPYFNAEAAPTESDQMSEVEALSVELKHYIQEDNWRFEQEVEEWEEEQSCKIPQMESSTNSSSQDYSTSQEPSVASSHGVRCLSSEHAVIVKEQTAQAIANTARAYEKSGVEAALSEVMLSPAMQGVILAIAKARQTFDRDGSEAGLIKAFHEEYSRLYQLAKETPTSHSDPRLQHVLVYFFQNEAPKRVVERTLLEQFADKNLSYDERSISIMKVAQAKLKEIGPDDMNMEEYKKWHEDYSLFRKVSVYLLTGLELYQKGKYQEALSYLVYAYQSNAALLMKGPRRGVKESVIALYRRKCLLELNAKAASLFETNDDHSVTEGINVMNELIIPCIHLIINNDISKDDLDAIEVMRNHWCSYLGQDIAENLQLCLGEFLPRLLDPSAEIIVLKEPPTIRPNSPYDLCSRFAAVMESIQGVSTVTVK
How it was run: as §1

Measured: log2 ratio of Biotin-Ahx-Ub-VS probe labelling

O=C(CCl)N1CCC(c2nc3ccccc3o2)CC1
inactive: USP19 -0.537 | USP22 -0.0192 | USP24 -0.503 | USP25 -0.466 | USP28 -0.736
